Data: PubChem BioAssay AID652231 (Johns Hopkins Ion Channel Center, 2013)
Screen size: about 2,300 compounds; about 55 (2%) were called active.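 The calls were made as follows: active = duplicate-averaged calcium signal over 20% of the ionomycin maximum, relative to buffer baseline; inactive = the rest.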 What follows is part of a selection rich in actives, with near analogues and random picks from the rest.

Test: compound-evoked intracellular calcium rise – cell-based, counter-screen for TMEM16A inhibitor project, confirmation (AID 652231);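 as to calcium response (% of ionomycin): each well's signal is peak minus trough fluorescence divided by its pre-addition baseline; 0% = buffer wells and 100% = ionomycin wells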
Settings: TMEM16A/YFP HEK293, Fluo4 calcium mobilization, at 10 µM; active compounds read high
With `CCOC(=O)C1CCN(c2ncnc3c2oc2ccc(Br)cc23)CC1` the calcium response (% of ionomycin) was “inactive”.
In the case of `Cn1c(CN2CCOCC2)nc2cc(NC(=O)c3ccc(Cl)cc3)ccc21`, the calcium response (% of ionomycin) is reported as “inactive”.
For `Cc1cccc(N=Nc2c(O)[nH]c3ccc(F)cc23)c1`, the calcium response (% of ionomycin) was “inactive”.
In the case of `CC(=O)c1cc(CN2CCC(C(=O)Nc3cccc(-c4cscn4)c3)CC2)cs1`, the calcium response (% of ionomycin) is reported as “inactive”.
In the case of `Cc1ccc(C)c(N2CCN(S(=O)(=O)c3ccc4c(c3)oc(=O)n4C)CC2)c1`, the calcium response (% of ionomycin) is reported as “inactive”.
In the case of `O=C(O)c1ccc(NC(=O)C2CCCCC2)cc1`, the calcium response (% of ionomycin) is reported as “inactive”.
For `Cc1noc(C)c1COC(=O)c1cc2ccccc2cc1O`, the calcium response (% of ionomycin) was “inactive”.
With `Cc1nc2c(C(=O)NCc3ccc4c(c3)OCO4)c[nH]n2c(=O)c1Cc1ccccc1F` the calcium response (% of ionomycin) was “inactive”.
For `Cc1nc(CNS(=O)(=O)c2ccc(Oc3ccccc3)cc2)cs1`, the calcium response (% of ionomycin) was “inactive”.
In the case of `Cc1ccc(-n2ncc3c(N4CCN(c5ccc(F)cc5)CC4)ncnc32)c(C)c1`, the calcium response (% of ionomycin) is reported as “inactive”.
With `COc1ccc(S(=O)(=O)NCCCCOc2ccc(Cl)cc2)cc1` the calcium response (% of ionomycin) was “inactive”.
In the case of `COC(=O)c1ccc(NC(=O)c2ccccc2NS(=O)(=O)c2ccccc2)cc1`, the calcium response (% of ionomycin) is reported as “inactive”.
With `Fc1ccc(CSc2nnc(-c3cc4c(s3)-c3ccccc3CC4)o2)cc1` the calcium response (% of ionomycin) was “inactive”.
With `CN1c2ccc(C=O)c3c(C=O)ccc(c23)N(C)C1(C)C` the calcium response (% of ionomycin) was 64.5% (active).
With `COc1ccc(C(=O)NC2CCCc3c2cnn3-c2cccc(C)c2C)c(OC)n1` (centres undefined) the calcium response (% of ionomycin) was “inactive”.
For `Cc1ccc2c(c1)N(S(=O)(=O)c1cc(-c3cc(C)no3)ccc1C)CCO2`, the calcium response (% of ionomycin) was “inactive”.
For `Cc1cc(C=O)c(C)n1-c1ccc(NC2CCCCC2)c([N+](=O)[O-])c1`, the calcium response (% of ionomycin) was “inactive”.
With `CSc1cccc(NC(=S)N(C(C)C)C(C)c2ccccn2)c1` (centres undefined) the calcium response (% of ionomycin) was “inactive”.
For `CCOC(=O)C1=C(CN2CCc3ccccc32)NC(=O)NC1c1cccc([N+](=O)[O-])c1` (centres undefined), the calcium response (% of ionomycin) was “inactive”.
For `CC1CCN(C(=O)c2ccc(CSc3ccc(Cl)cc3)cc2)CC1`, the calcium response (% of ionomycin) was “inactive”.
For `Cc1ccc2c(c1)N(CC(=O)N1CCCc3ccccc31)C(=O)C(C)O2` (centres undefined), the calcium response (% of ionomycin) was “inactive”.
For `Cc1ccc(-c2csc(-c3c[nH]c4ccccc34)n2)cc1`, the calcium response (% of ionomycin) was “inactive”.
With `CN(c1cccc(NC(=O)c2ccc(CN3CCc4ccccc4C3)cc2)c1)S(C)(=O)=O` the calcium response (% of ionomycin) was “inactive”.
With `CSc1nsc(NC(=O)Nc2ccccc2)n1` the calcium response (% of ionomycin) was “inactive”.
For `O=C(NC(=S)Nc1ccccc1C(=O)O)c1ccc(-c2ccc(Br)cc2)o1`, the calcium response (% of ionomycin) was 29% (active).
In the case of `S=C(NCc1cccs1)Nc1ccc(Cl)cc1`, the calcium response (% of ionomycin) is reported as “inactive”.
For `C=C(C)Cn1c(C)cc(C)c(S(=O)(=O)c2ccccc2C)c1=O`, the calcium response (% of ionomycin) was “inactive”.
In the case of `O=C(Nc1nc(-c2ccc3c(c2)OCO3)cs1)c1ccncc1`, the calcium response (% of ionomycin) is reported as “inactive”.
In the case of `O=C(CSCc1ccc(Cl)cc1)N1CCN(Cc2ccc3c(c2)OCO3)CC1`, the calcium response (% of ionomycin) is reported as “inactive”.
With `COc1ccc(OCC(=O)NCCc2ccc(S(N)(=O)=O)cc2)cc1` the calcium response (% of ionomycin) was “inactive”.
With `Cc1ccc(C(=O)O)cc1-c1ccc(/C=C2\SC(=O)N(CC(=O)Nc3ccc4c(c3)OCO4)C2=O)o1` the calcium response (% of ionomycin) was “inactive”.
In the case of `Cc1nc(C)c(-c2csc(NCCc3ccccc3)n2)s1`, the calcium response (% of ionomycin) is reported as “inactive”.
In the case of `C=CCn1c(SCC(=O)Nc2nc3ccccc3s2)nnc1-c1ccccc1O`, the calcium response (% of ionomycin) is reported as “inactive”.
In the case of `Cc1ccc(F)cc1NC(=O)Cc1nn(C)c(=O)c2ccccc12`, the calcium response (% of ionomycin) is reported as “inactive”.
